Experimental data as given in PubChem BioAssay AID588335 (The Scripps Research Institute Molecular Screening Center, 2011).
Out of some 360,000 compounds screened, about 4,500 (1.2%) were called active. This excerpt belongs to a sample that is enriched for actives. A number with no mark means an inactive call. Cut-off read from the data, not from the text of the source: active = inhibition above about 30%; inactive = the rest.

Assay: inhibition of GDH and TPI enzymes – biochemical, absorbance, full deck, artefact control for M. tuberculosis FBA inhibitor project, primary screen (AID 588335);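 note: 0% = DMSO wells and 100% = wells lacking the enzyme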
Details: GDH-TPI coupled enzyme counterscreen, NADH absorbance; at 4.8 µM; stronger effect = higher value

SMILES | inhibition
COc1ccc(NC(=O)N(C)C[C@H]2Oc3ncc(C#C[C@@H](C)O)cc3C(=O)N([C@H](C)CO)C[C@H]2C)cc1 | 1.42%
c1ccc(-n2nnnc2N2CCOCC2)cc1 | 2.54%
C=CCSC(CC)(CC)C(N)=O | 3.59%
Cc1[nH]n(C)c(=O)c1N=Nc1ccc(S(C)(=O)=O)cc1 | 33.3% (active)
COc1cc(/C=C(/NC(=O)c2ccccc2)C(=O)Nc2cccc(O)c2)c([N+](=O)[O-])cc1OC | 11.6%
O=C(N/C(=C\c1ccc(O)cc1)C(=O)N1CCCCC1)c1ccccc1 | 9.79%
Cc1ccc(NC2=NC(c3ccccc3)n3c(nc(C)cc3=O)N2)cc1 (stereo not given) | 4.69%
COc1cccc(CNC(=O)COc2cc(O)c3c(c2)OC(C)(C)CC3=O)c1 | 0%
COC(=O)C(c1ccccc1)N1CCCCCC1 (stereo not given) | -4.27%
CCC(=O)Nc1c(S(=O)(=O)c2ccccc2)c2nc3ccccc3nc2n1Cc1ccccc1 | 27%
COc1ccccc1-n1c(O)c(C=NC2CC2)c(=O)[nH]c1=O | -4.18%
CSc1nc2nc3c(c(=O)n2[nH]1)CCC3 | 5.66%
CCCOc1ccc2c3c(c(=O)oc2c1OCCC)CCC3 | 13.5%
COCCNC(=S)N(CCc1c(C)[nH]c2ccc(C)cc12)Cc1cccnc1 | 0%
COc1cc(Nc2nc3ccc(Cl)cc3n3cnnc23)cc(OC)c1OC | -2.21%
Cc1ccccc1CCNC(=O)C1CCC(=O)N(Cc2ccc(Cl)cc2)C1 (stereo not given) | -2.1%
Cc1ccc(O)c(CCc2ccccc2)n1 | 5.82%
NC(=O)C1CCN(C(=O)c2cc(S(=O)(=O)N3CCN(c4ccccc4)CC3)ccc2Cl)CC1 | 0%
CC1CCN(C(=O)c2ccc(S(=O)(=O)Cc3cc(F)ccc3F)c([N+](=O)[O-])c2)CC1 | 2.21%
NC(=O)Cn1cc(C(=O)c2ccccc2F)c2ccccc21 | 1.25%

SMILES | inhibition
Nc1nc(Nc2ccccc2)nc(NCCO)c1[N+](=O)[O-] | 39.5% (active)
Cc1ccccc1C(=O)Nc1ccccc1Sc1ccccc1 | -10.9%
COC(=O)C(C)N=Cc1ccccc1 (stereo not given) | -1.89%
NC1=NOC(=O)C1C1CCCCC1 (stereo not given) | -5.11%
COc1cc(/C=N/NC(=O)c2ccc(N3CCCC3=O)cc2)ccc1O | 43.2% (active)
COc1ccccc1CCNC(=O)C1CCN(C(=O)/C=C/c2ccccc2)CC1 | 1.82%
CC(=O)C1=C(O)C(=O)N(c2ccc(S(N)(=O)=O)cc2)C1c1ccccc1F (stereo not given) | 32.2% (active)
CCN1C(=O)[C@H]2[C@@H](c3ccc(SC4CCCCC4)c(OC)c3)N[C@@](Cc3ccccc3)(C(=O)OC)[C@H]2C1=O | 9.48%
CC1(C(=O)Nc2ccccc2Br)CCN1C(=O)CC1CC1 (stereo not given) | -0.89%
COc1ccc(CCNC(=O)COC(=O)Cc2cccc(F)c2)cc1 | -8.97%
Cc1ccc(/C=N/NC(=O)c2cc3ccccc3cc2O)o1 | 34.5% (active)
CCOc1ccc(CN(C)C(=O)c2ccc(=O)[nH]c2)cc1 | 1.51%
COCCN(C(=O)c1ccccc1F)c1c(N)n(Cc2ccccc2)c(=O)[nH]c1=O | -6.6%
COc1ccccc1/C=C/C(=O)NC(=S)N1CCOCC1 | 18.2%
COCCN1C(=O)C(=O)/C(=C(/O)c2ccc(S(=O)(=O)N3CCCCC3)cc2)C1c1ccc(OC)c(OC)c1 (stereo not given) | 33.3% (active)
O=C(CNS(=O)(=O)c1ccc2c(c1)OCCCO2)N1CCN(c2ccc(F)cc2)CC1 | 6.99%
O=C1C=C(c2ccnc3cc(Cl)ccc23)C[C@@H](c2ccc3c(c2)OCO3)C1 | 1.34%
CCCCn1c(N)c(N2CCOCC2)c(=O)n(CC(=O)NCCc2ccccc2)c1=O | 8.07%
O=C(CN1CCOCC1)N1CCCc2c1c(=O)oc1ccc(OCc3ccccc3)cc21 | 31.5% (active)
O=C(CNC(=O)c1ccc(Br)o1)NCC1CCCO1 (stereo not given) | -4.74%

SMILES | inhibition
CCOC(=O)c1sc(NC(=O)c2ccncc2)nc1C | 39.2% (active)
CN(C(=O)C1CCN(c2ncnc3c2nc2n3CCCCC2)CC1)C1CCCCC1 | -2.53%
COc1ccc(Nc2cc(Sc3ccc(OC)cc3)ncn2)cc1 | -3.81%
c1ccc(-c2csc(N3CCc4ccccc4C3)n2)cc1 | 2.71%
Cc1cc(Cl)ccc1C(=O)C1CCCN(C(=O)c2ccc3c(c2)OCO3)C1 (stereo not given) | 4.42%
CN(CCO)c1ccc(/C=N/Nc2nncc3ccccc23)cc1 | 15.2%
CN(C(=O)CCn1c(=S)oc2ccccc21)C1CCCCC1 | 2.6%
COc1ccc(-c2ccc(OC(=O)NC3CCS(=O)(=O)C3)cc2)cc1 (stereo not given) | -7.23%
Oc1c(Br)cc(/C=N/NC(=S)NCC2CCCO2)cc1Br (stereo not given) | 37.8% (active)
CN(CC(=O)Nc1ccccc1F)CC(=O)Nc1ccccc1Br | -8.02%
COc1ccc([C@H]2CC(=O)C=C(/C=C/c3ccccc3)C2)cc1 | 37.2% (active)
CCOC(=O)c1sc(NC(=O)C2CSC3(C)CCC(=O)N23)nc1C (stereo not given) | 4.14%
O=C(O)/C=C\C(=O)Nc1ccc(OCc2ccccc2)cc1 | 5.18%
CC(Oc1cc2oc(=O)c3c(c2cc1Cl)CCCC3)C(=O)NCc1ccncc1 (stereo not given) | 30.8% (active)
Cc1ccc(C(=O)/C=C/Nc2ccc(S(=O)(=O)Nc3onc(C)c3C)cc2)cc1 | 21.6%
COc1ccc(CC2c3cc(OC)c(OC)cc3CC[N+]2(C)CCC(=O)OCCCCCOC(=O)CC[N+]2(C)CCc3cc(OC)c(OC)cc3C2Cc2ccc(OC)c(OC)c2)cc1OC (stereo not given) | -11.1%
CCC(C)(C)c1ccc(OCC(=O)N(C)C)c(C(C)(C)CC)c1 | 1.89%
Cc1c(N=Nc2ccc(N(C)C)cc2)c(=O)n(-c2ccccc2)n1C | 7.74%
Cc1ccc(C)c(N2CCN(C(=O)CCc3nc(-c4cccc(C(F)(F)F)c4)no3)CC2)c1 | 0%
Cc1ccc2nc(Nc3ncc4c(n3)CC(C)(C)CC4=O)nc(C)c2c1 | 1.22%
